Experimental findings from PubChem BioAssay (NCI) are described below.

About 79,000 compounds went through this panel and 15% of them were active in at least one assay; those are over-represented in the sample as a whole. A number with no mark means an inactive call. Calls of active or inactive are those of the source. No stated cut-off is given here; in the data, active means growth inhibition above about 70%; inactive means the rest.

The first assay is described as follows: NCI Yeast Anticancer Drug Screen. Data for the rad14 strain (AID 159).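 Further: 0% = growth of vehicle-treated control cultures.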 The following applies: S. cerevisiae rad14 strain growth inhibition; at 3.7 µM; active compounds read high. Put shortly: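 Here, inhibition of yeast growth was measured after compound exposure, using a strain with a genetic defect in DNA damage repair and vehicle-treated cultures as the reference.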
As to `Nc1ncc(-c2ccc(Br)cc2)s1`, the growth inhibition is -8%.

In the case of `Cc1cc2cc3cc(C)c(N)cc3nc2cc1N`, the growth inhibition is -23%. For the molecule `CC12C(=O)OC(=O)C(c3ccccc31)c1ccccc12`, the growth inhibition was -9%. On to `c1ccc2c(OCC3CO3)cccc2c1` (stereo not drawn), for which the growth inhibition was -3%. For the molecule `CCOC(=N)c1ccc(O)c(OC)c1`, the growth inhibition was -6%. Same read-out and setting: with `Nc1cc(N)c(N=Nc2cccc3c(S(=O)(=O)O)cccc23)cc1N=Nc1cc([N+](=O)[O-])ccc1O` the figure was -22%; with `COC(=O)Oc1cc(Cl)c(Cl)cc1Cl`, 0%. On to `O=C(O)C1CC(c2ccccc2)=NN1c1ccccc1` (stereo not drawn), for which the growth inhibition is -15%. For `COc1cc([C@@H]2c3cc4c(cc3[C@@H](Nc3ccc(NC(=O)c5cc([N+](=O)[O-])cn5C)cc3)[C@H]3COC(=O)[C@H]23)OCO4)cc(OC)c1O`, the growth inhibition was 16%. Regarding `O=C(O)c1ccccc1/C=N/N=C1c2ccccc2-c2ccccc21`, the growth inhibition is -1%. Still for that read-out and setting: with `O=C1CC(=O)c2ccccc21` the figure was 3%; with `Nc1ncnc2c1ncn2C1OC(CO)CC1O` (stereo not drawn), -1%.

The assay is the same for the next values; noted with them: S. cerevisiae rad14 strain growth inhibition; at 11.0 µM; active compounds read high.
In the case of `CS(=O)(=O)SCc1ccc([N+](=O)[O-])cc1`, the growth inhibition was 69%. With `Cc1csc(=S)n1OC(=O)NC1CCCCC1`, the growth inhibition is 99% (active). As for `CCOc1ccc(NC(=O)C2=C(C)NC(C)=C(C(=O)Nc3ccc(OCC)cc3)C2c2cccc([N+](=O)[O-])c2)cc1`, the growth inhibition was -1%. Turning to `CC(C)(C)N=C(NO)c1ccccc1`, the growth inhibition is 0%. In the case of `CCCCC/C(=C(\C#N)C(=O)OCC)c1ccccc1`, the growth inhibition is 1%. For `O=C(NCCCl)Sc1ccc(Cl)cc1`, the growth inhibition is 2%.

With `O=C1Nc2ccc(Br)cc2C1=Nc1ccc2c(c1)OCO2`, the growth inhibition was -32%. For `CCC(C)OC(=O)Nc1ccc(C)c(NC(=O)OC(C)CC)c1` (stereo not drawn), the growth inhibition was 1%.

In the case of `O=C(O)c1cc2ccc(Cl)cc2c(O)c1C1=CCCCC1`, the growth inhibition is 9%. On to `CN(C)Cc1cc(N=Nc2ccc(Cl)cc2)ccc1OC(=O)c1ccccc1`, for which the growth inhibition is 1%. Still for that read-out and setting: next, `CN1CCN(C(=O)/C=C/C(=O)c2ccccc2)CC1`: 20%. As for `CCCC/C=C/C(C)(C(=O)OCC)C(=O)OCC`, the growth inhibition was -1%. Still for that read-out and setting: next, `Cc1nc(-c2cc3cc([N+](=O)[O-])ccc3oc2=O)cs1`: 13%; `Cc1nc2ccccc2nc1NNc1ccccc1`: 0%. As to `CN(C)[C@@H]1C(=O)C(C(N)=O)=C(O)[C@@]2(O)C(=O)C3=C(O)c4c(O)cccc4C[C@H]3C[C@@H]12`, the growth inhibition was 44%.

In the case of `COc1ccc(NC(=O)CC2SC(=Nc3ccccc3C)NC2=O)c([N+](=O)[O-])c1` (stereo not drawn), the growth inhibition is 1%. With `COc1cc(O)c2c(c1O)C(=O)c1cc(C)ncc1C2=O`, the growth inhibition was 70% (active). Take `CSc1nnc(SC)nn1`: the growth inhibition was 34%. The same measure, in the same setting: with `COc1cc(/C=C2\CCC/C(=C\c3ccc(O)c(OC)c3)C2=O)ccc1O` the figure was 12%; with `CN(C)CCNC(=O)c1cccc2cc([N+](=O)[O-])ccc12`, 47%; with `CCC(C)(C)c1ccc(Oc2cccc(C(=O)O)c2)cc1`, 2%.

Regarding `CCCCCCSc1ncnc2[nH]ncc12`, the growth inhibition was 1%. Same read-out and setting: with `CC(=O)Nc1ccc(/C=C/[N+](=O)[O-])cc1` the figure was 18%. As to `CCOC(=O)c1[nH]n(-c2ccccc2)c(=O)c1C=NC(=S)C(N)=S`, the growth inhibition is -11%. As for `CCCC(O)C1CC(C(C)C)CCC1C` (stereo not drawn), the growth inhibition was 4%.

With `O=[n+]1c2ccccc2n([O-])c2cc(Br)ccc21`, the growth inhibition was 95% (active).

As to `CN(C)CCNC(=O)c1cccc2c1Oc1c(cccc1[N+](=O)[O-])O2`, the growth inhibition is -10%. Still for that read-out and setting: with `Nc1ncc(-c2ccc(Br)cc2)s1` the figure was -1%; with `Cc1cc2cc3cc(C)c(N)cc3nc2cc1N`, 5%; with `CC12C(=O)OC(=O)C(c3ccccc31)c1ccccc12`, 0%. Turning to `c1ccc2c(OCC3CO3)cccc2c1` (stereo not drawn), the growth inhibition was 1%. In the case of `CCOC(=N)c1ccc(O)c(OC)c1`, the growth inhibition was -19%.

Consider `Nc1cc(N)c(N=Nc2cccc3c(S(=O)(=O)O)cccc23)cc1N=Nc1cc([N+](=O)[O-])ccc1O`, for which the growth inhibition is -19%.

Take `COC(=O)Oc1cc(Cl)c(Cl)cc1Cl`: the growth inhibition is 2%. Still for that read-out and setting: with `O=C(O)C1CC(c2ccccc2)=NN1c1ccccc1` (stereo not drawn) the figure was -18%.

`COc1cc([C@@H]2c3cc4c(cc3[C@@H](Nc3ccc(NC(=O)c5cc([N+](=O)[O-])cn5C)cc3)[C@H]3COC(=O)[C@H]23)OCO4)cc(OC)c1O`: the growth inhibition was 18%.
